Assay outcomes (PubChem)
HTT-AS promoter: activates huntingtin-antisense promoter activity; HEK293 HTT-AS promoter firefly luciferase reporter, 24 h; response scale: percent change from vehicle, -100% = no light; Potency, µM (top dose mostly 57.5 µM), for inactives: top-dose activity change, positive = activation, most hits filed as activators; 48,000 compounds, 0.24% hits; AID 1508624; note: potency is the fitted concentration of half-maximal effect; nearly all actives have a fitted effect of over 55% in size
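HEK293 luciferase promoter-reporter cells (2,500/well) plated 24 h, then compounds added at up to 57.5 uM final for 24 h at 37 °C. Firefly luminescence by Dual-Glo, normalized to vehicle (0%) and zero RLU (-100%).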
GALC G270D act: raises human GALC G270D mutant activity in cells; 145M-Twi-hGALC-G270D cells (Twitcher mouse brain line with human GALC G270D), HMU-beta-Gal fluorescence, 48 h; Potency, µM (series often up to 57.5 µM), hits mostly activators; 45,000 compounds, 0.1% hits; AID 1159614; note: potency is the fitted concentration of half-maximal effect; 0% is about no effect; nearly all actives have a fitted effect of over 65% in size
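Mutant human GALC (G270D), stably expressed in a Twitcher mouse brain cell line lacking endogenous GALC, is measured in live-treated cells via 6-hexadecanoylamino-4-methylumbelliferyl-β-galactoside hydrolysis (0.1 mM final, pH 5.2) with fluorescent detection.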
GALK inhibitor: inhibits human galactokinase. P51570. recombinant GALK, Kinase-Glo ATP luminescence, 1 h. Potency, µM (top dose mostly 57.5 µM), for inactives: at the highest dose activity, negative = inhibition, most hits filed as inhibitors. 44,000 tested, under 10 active;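 note: plate controls were full GALK reaction for no effect and reaction lacking GALK for full effect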
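Luminescent ATP-depletion readout (Kinase-Glo Plus, 10 min) after 1 h RT reaction of 5 nM GALK, 35 uM ATP, 100 uM galactose, pH 8.0 HEPES buffer. Decreased kinase activity scored as inhibition.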
PTAP-TSG101 blk: TSG101-PTAP interaction inhibition, HIV-1 budding | Q99816 | Fluorescence polarization, FITC-PTAP peptide/Tsg101, 20 min | 44,000 tested, under 10 active | Potency, µM (top dose mostly 115 µM), actives largely listed as inhibitors; note: potency is the fitted concentration of half-maximal effect; 0% is about no effect
Target sequence (Q99816 whole entry, looked up): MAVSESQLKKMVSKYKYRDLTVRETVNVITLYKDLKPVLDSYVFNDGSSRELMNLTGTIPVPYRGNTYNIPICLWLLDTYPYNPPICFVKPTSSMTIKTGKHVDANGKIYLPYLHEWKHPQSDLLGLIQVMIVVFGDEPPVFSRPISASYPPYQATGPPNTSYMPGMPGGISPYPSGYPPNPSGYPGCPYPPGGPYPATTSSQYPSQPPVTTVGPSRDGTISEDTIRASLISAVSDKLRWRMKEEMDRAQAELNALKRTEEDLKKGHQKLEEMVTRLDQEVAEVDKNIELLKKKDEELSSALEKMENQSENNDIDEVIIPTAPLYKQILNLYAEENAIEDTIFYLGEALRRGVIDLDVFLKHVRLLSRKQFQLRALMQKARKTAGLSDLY
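qHTS FP binding, 20 min r.t.: 10 uM Tsg101 domain + 50 nM FITC-PTAP peptide, pH 7.5 HEPES buffer with TCEP and EDTA.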
B2AR arrestin ag: beta-arrestin recruitment by human beta2-adrenergic receptor ligands; P07550; HTLA Tango cells, beta-arrestin recruitment, luciferase luminescence, 18 h; Potency, µM (top dose mostly 46.1 µM), usual class: activators; 44,000 tested, under 10 active;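 note: potency is the fitted concentration of half-maximal effect; 0% = DMSO and full agonism = EC100 isoproterenol or metaproterenol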
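Tango cell line, 1% FBS DMEM; cpd titration up to 46 microM; 18 hr, 37 degrees C, 5% CO2. Luciferin/ATP substrate mix added, 15 min RT, luminescence. %Activity, CRC fitting, curve-class categorization.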
HTT prom inh: inhibitors of huntingtin promoter activity; HEK293 HTT promoter firefly luciferase reporter, 24 h; AID 1508623; Potency, µM (titrated, usually from 57.5 µM), for inactives: at the highest dose activity change, negative = inhibition, hits mostly inhibitors; 48,000 compounds, 0.93% hits; note: potency is the fitted concentration of half-maximal effect; nearly all actives have a fitted effect of over 50% in size
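HEK293 Fluc reporter, 2,500 cells/well, 24 h pre-culture; cpds up to 57.5 uM final, 24 h 37 degrees C; Dual-Glo, 10 min RT; normalized vehicle = 0%, zero RLU = -100%.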
The depositor's hits bear a star; i = inactive; ? = inconclusive; · = no result shown. Most compounds without a hit are left out; they make up all but 1.4% or so of the library. Calls come from the whole dose curve; as a rule, active = well fitted curve in the direction sought with a large enough effect; inconclusive = small, poorly fitted or top-dose-only effect, or another doubt; inactive = no such curve, though single readings can be large; an effect the other way counts as inactive or inconclusive.

SMILES	HTT-AS promoter	GALC G270D act	GALK inhibitor	PTAP-TSG101 blk	B2AR arrestin ag	HTT prom inh
CCc1ccc(-n2nc(C)c3c2NC(=O)CSC3c2ccc(OC)cc2OC)cc1 (stereo not drawn)	-37%	i	1%	i	i	22µM*
Nc1c(C(=O)Nc2ccc(Cl)c(C(F)(F)F)c2)sc2nc3c(cc12)N1CCC3CC1	-72%	i	0%	i	i	?
O=c1c2ccccc2nc(/C=C/c2cccc3ccccc23)n1-c1ccccc1Cl	-11%	i	1%	i	i	28µM*
CCc1ccc(-n2nc(C)c3c2NC(=O)CSC3c2ccccc2C)cc1 (stereo not drawn)	-37%	i	-1%	i	i	?
O=c1[nH]c2ccccc2n1CCCN1CCC(n2c(=O)[nH]c3cc(Cl)ccc32)CC1	-13%	i	·	·	·	-7%
CCN[C@@H](C)Cc1cccc(C(F)(F)F)c1	-9%	i	·	·	·	0%
O=S(=O)(F)Cc1ccccc1	0%	·	·	·	·	-5%
N#Cc1cc2c(nc1SCC(=O)Nc1ccc(C(F)(F)F)cc1)C1CCN2CC1	-43%	i	-2%	i	i	14µM*
N#Cc1cc2c(nc1SCC(=O)Nc1ccc(Cl)c(C(F)(F)F)c1)C1CCN2CC1	-63%	i	-4%	i	i	16µM*
Fc1ccc(N2CCN(c3ncnc4c3nc3n4CCCCC3)CC2)cc1	-44%	i	0%	i	i	2.8µM*
O=C1OC(CCN2CCCCC2)OC1(c1ccccc1)c1ccccc1 (stereo not drawn)	-9%	i	·	·	·	8%
Nc1c(C(=O)Nc2ccc(Cl)cc2)sc2nc3c(cc12)N1CCC3CC1	-13%	32µM*	-4%	i	i	?
Cc1cc(C)cc(OCC(=O)Nc2ccc(-c3nc4ccccc4s3)cc2)c1	?	40µM*	2%	i	i	40%
Cc1ccccc1-n1c(/C=C/c2ccccc2F)nc2ccccc2c1=O	-38%	i	-21%	i	i	?
